Measurements from PubChem BioAssay (NCATS).
Inconclusive results are not listed. Unmarked numbers belong to inactive results. Calls come from the whole dose curve; as a rule, active = well fitted inhibition curve with a large enough effect; inconclusive = small, poorly fitted or top-dose-only effect; inactive = no such curve, though single readings can be large or run the other way.

Test: qHTS assay for measurement of the activity of small molecule inhibitors on Zika virus induced Caspase-3 activity in human iPSC derived neural progenitor cells (hNPCs) (AID 1224857); note: % of control where 0% means no effect; nearly all actives have a fitted effect of over 65% in size
Conditions: hNPCs ZIKV-induced caspase-3/7, Caspase-Glo luminescence, 6 h; series mostly up to 45.7 µM; activity change, negative = inhibition: at the top concentration
Outline: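 Quantitative HTS format: human iPSC neural progenitors, 1 h compound pretreatment, ZIKV 2 FFU/cell for 6 h at 37 C. Percent inhibition derived from luminescent caspase-3/7 signal between uninfected and infected controls.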

SMILES	activity change, negative = inhibition [%]
CC(=O)OCC(=O)Nc1cc(C#N)cc(NC(=O)COC(C)=O)c1Cl	0.424
CCN1C(=O)c2ccccc2C1Nc1ccc(OCCN2CCCCC2)cc1 (centres undefined)	4.47
CCC1=C[C@@H]2CN(C1)Cc1c([nH]c3ccccc13)[C@@](C(=O)OC)(c1cc3c(cc1OC)N(C)[C@H]1[C@@](O)(C(=O)OC)[C@H](OC(C)=O)[C@]4(CC)C=CCN5CC[C@]31[C@@H]54)C2	27.6
CC(=O)Nc1ccn(C2COC(COC(=O)c3ccccc3)O2)c(=O)n1 (centres undefined)	-3.12
Cc1ccc(CCn2c3c(c4cc(Cl)ccc42)CN(C)CC3)cn1	22.3
O=C(Nc1ccc(Cl)cc1)Nc1ccc(Cl)c(C(F)(F)F)c1	35.1
O=C(CCCCCCCCC#CI)Oc1ccccc1	-14.9
CN(CC1(C)CCCO1)S(=O)(=O)c1ccc(Cl)c(S(N)(=O)=O)c1 (centres undefined)	23.3
O=C(O)Cc1ccccc1Oc1ccc(Cl)cc1Cl	6.01
CO/N=C(/C(=O)N[C@@H]1C(=O)N2C(C(=O)O)=C(Cn3nnc(C)n3)CS[C@H]12)c1csc(N)n1	-5.58
CCCCCCCCCCCC[N+](C)(C)Cc1ccccc1	53
CC(C)=CCNc1ncnc2c1ncn2[C@@H]1O[C@H](CO)[C@@H](O)[C@H]1O	52.2
CCOC(=O)C1=C(C)NC(C)=C(C(=O)OCC)C1c1ccccc1/C=C/C(=O)OC(C)(C)C	183
C=CC[N+]1([C@H]2C[C@H]3[C@@H]4CC[C@H]5C[C@H](OC(C)=O)[C@@H](N6CCCCC6)C[C@]5(C)[C@H]4CC[C@]3(C)[C@H]2OC(=O)CC)CCCCC1	-1.73
